The nature of assay [1]: Primary qHTS for inhibitors of La Crosse Virus (LACV) - induced cell death in SH-SY5Y cells (AID 1508616).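 Also: top concentration of the series differs between compounds; higher means more rescue of cells from virus-induced death.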 A digest of the protocol: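 SH-SY5Y cells (6000/well) plated 24 h, then given compounds by pin transfer and LACV at 0.01 MOI for 6 days at 37C. Viability measured by ATPLite luminescence, normalized to infected DMSO and uninfected DMSO.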
For orientation: Quantitative high-throughput screening tests each substance at several concentrations.

Assay [2] concerns the target Calcium and integrin-binding protein 1 (Homo sapiens) (UniProt Q99828). The assay can be described thus: Primary qHTS for Identification of Calcium Integrin Binding Protein 1 (CIB1) Competitor (AID 1508620).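 Also: GST tagged CIB1 binding a fluorescein labelled alphaIIb integrin peptide tracer; top concentration of the series differs between compounds.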 Put shortly:
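Fluorescence polarization competition: CIB1-GST (1 uM final) preincubated with compound 15 min at room temperature, then FITC-labeled alphaIIb peptide (100 nM final) added for another 15 min. Polarization read at Ex 480/Em 540.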

Assay [3] concerns the target Cytochrome P450 2D6 (Homo sapiens) (UniProt P10635). The assay is described as follows: Cytochrome P450 family 2 subfamily D member 6 (CYP2D6) small molecule antagonists: luciferase biochemical (cell-free) qHTS assay (AID 1645840; active = well fitted curve in the direction sought with a large enough effect in the repeat runs; an effect the other way counts as inactive or inconclusive; also: nearly all actives have a fitted effect of over 55% in size; also: potency is read from the fitted curve at half-maximal effect). Put shortly: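 P450-Glo luminescent screen: recombinant CYP2D6 enzyme–proluciferin substrate mix preincubated with compound 10 min at room temperature, then NADPH regeneration added for 1 h at room temperature. Detection reagent added for 20 min; luciferin light read as relative luminescence units.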

For assay [4], the target named is Cytochrome P450 2C9 (Homo sapiens) (UniProt P11712). The assay is described as follows: Cytochrome P450 family 2 subfamily C member 9 (CYP2C9) small molecule antagonists: luciferase biochemical (cell-free) qHTS assay (AID 1645842; active = well fitted curve in the direction sought with a large enough effect in the repeat runs; an effect the other way counts as inactive or inconclusive; also: nearly all actives have a fitted effect of over 55% in size; also: potency is read from the fitted curve at half-maximal effect). Put shortly: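 Luminescence, after 20 min with luciferin detection reagent, reflected CYP2C9 turnover during a 1 h NADPH-driven reaction at 37C. Enzyme-substrate mix contained 0.4% bovine serum albumin and was preincubated with compound 10 min at room temperature.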
Chain of Cytochrome P450 2C9 (Homo sapiens) (P11712 whole entry, looked up): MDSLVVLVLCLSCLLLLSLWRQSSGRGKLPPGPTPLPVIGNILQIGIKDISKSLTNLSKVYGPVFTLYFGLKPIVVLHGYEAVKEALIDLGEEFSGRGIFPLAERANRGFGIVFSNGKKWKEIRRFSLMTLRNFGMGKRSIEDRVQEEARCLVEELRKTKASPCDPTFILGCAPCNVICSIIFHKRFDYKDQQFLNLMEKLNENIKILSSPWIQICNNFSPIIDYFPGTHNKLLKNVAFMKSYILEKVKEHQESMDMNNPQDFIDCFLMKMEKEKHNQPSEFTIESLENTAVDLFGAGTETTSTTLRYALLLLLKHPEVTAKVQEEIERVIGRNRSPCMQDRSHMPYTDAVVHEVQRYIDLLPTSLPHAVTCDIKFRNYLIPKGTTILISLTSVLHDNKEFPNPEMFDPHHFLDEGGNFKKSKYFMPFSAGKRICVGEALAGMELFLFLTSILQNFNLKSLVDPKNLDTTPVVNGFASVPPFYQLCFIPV

A short description of assay [5]: Primary qHTS for inhibitors of nuclear receptor binding SET domain protein 2 (NSD2) in an isogenic RCH-ACV NSD2 p.E1099K mutant (9B) (AID 1645876). Also: nearly all actives have a fitted effect of over 70% in size. Also: potency is read from the fitted curve at half-maximal effect.
A short description of assay [6]: Primary qHTS for inhibitors of nuclear receptor binding SET domain protein 2 (NSD2) in an RCH-ACV wild type WT cells (2C) (AID 1645877). Also: nearly all actives have a fitted effect of over 70% in size. Also: potency is read from the fitted curve at half-maximal effect.
The nature of assay [7]: A High-Content qHTS Against Drug Library for the Identification of Small Molecules that Inhibit DYT1 Early Onset Primary Dystonia-Associated Cell Pathology (AID 1645839; calls by dose curve; also: potency is read from the fitted curve at half-maximal effect). Put shortly:
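Readout: %pathology, the punctate EGFP-TorsinA distribution from imaging, as the primary channel and cell count as the toxicity counterscreen. HEK293 Flp-In cells expressing delE TorsinA were induced with tetracycline and treated with compound for 48 h.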

Assay [8] has as its target Rap guanine nucleotide exchange factor 3 (Homo sapiens) (UniProt O95398). The assay is described as follows: Confirmatory qHTS for agonist of cAMP-regulated guanine nucleotide exchange factor 3 (EPAC1) (AID 1645881).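 Also: EPAC1 catalysed release of BODIPY-GDP from Rap1B seen as fluorescence loss; nearly all actives have a fitted effect of over 75% in size.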
In assay [9] the target is Rap guanine nucleotide exchange factor 4 (Homo sapiens) (UniProt Q8WZA2). The assay can be described thus: Confirmatory qHTS for agonist of cAMP-regulated guanine nucleotide exchange factor 4 (EPAC2) (AID 1645884).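 Also: nucleotide exchange releases bodipy-GDP from Rap1 and this lowers its fluorescence; nearly all actives have a fitted effect of over 65% in size.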
Chain of Rap guanine nucleotide exchange factor 4 (Homo sapiens) (Q8WZA2 whole entry, looked up): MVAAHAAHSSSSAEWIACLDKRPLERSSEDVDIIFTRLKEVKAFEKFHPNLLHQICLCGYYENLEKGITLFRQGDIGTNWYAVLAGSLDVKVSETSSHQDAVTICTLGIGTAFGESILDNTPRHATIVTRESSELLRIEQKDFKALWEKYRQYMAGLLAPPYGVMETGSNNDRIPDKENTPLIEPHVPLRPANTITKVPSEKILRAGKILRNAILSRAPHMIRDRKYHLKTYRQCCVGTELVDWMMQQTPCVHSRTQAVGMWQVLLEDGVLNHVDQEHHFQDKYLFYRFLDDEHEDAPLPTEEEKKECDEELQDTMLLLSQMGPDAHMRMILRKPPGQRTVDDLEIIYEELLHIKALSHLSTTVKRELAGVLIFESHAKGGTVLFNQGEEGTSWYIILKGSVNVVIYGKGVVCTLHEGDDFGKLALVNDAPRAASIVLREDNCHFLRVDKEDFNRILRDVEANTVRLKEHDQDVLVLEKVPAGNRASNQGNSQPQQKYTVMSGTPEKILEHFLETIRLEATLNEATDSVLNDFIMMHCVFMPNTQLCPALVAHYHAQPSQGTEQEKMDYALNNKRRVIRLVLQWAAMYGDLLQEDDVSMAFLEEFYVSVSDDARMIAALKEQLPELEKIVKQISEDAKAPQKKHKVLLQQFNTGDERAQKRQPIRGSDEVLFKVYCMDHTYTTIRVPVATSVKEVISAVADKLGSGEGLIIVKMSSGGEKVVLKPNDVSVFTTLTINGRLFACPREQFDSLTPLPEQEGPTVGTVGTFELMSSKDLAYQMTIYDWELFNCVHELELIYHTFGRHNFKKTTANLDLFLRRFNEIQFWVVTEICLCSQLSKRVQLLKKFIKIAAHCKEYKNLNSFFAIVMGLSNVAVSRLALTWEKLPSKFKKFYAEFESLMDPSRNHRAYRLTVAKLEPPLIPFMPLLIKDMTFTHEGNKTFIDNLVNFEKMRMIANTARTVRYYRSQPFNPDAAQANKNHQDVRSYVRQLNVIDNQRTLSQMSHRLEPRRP
The target is the same in assay [10]. The assay is described as follows: Confirmatory qHTS for antagonist of cAMP-regulated guanine nucleotide exchange factor 4 (EPAC2) (AID 1645885). Also: potency is read from the fitted curve at half-maximal effect; nearly all actives have a fitted effect of over 25% in size.
Assay [11] deals with Cytochrome P450 3A4 (Homo sapiens) (UniProt P08684). The assay is described as follows: Cytochrome P450 family 3 subfamily A member 4 (CYP3A4) small molecule antagonists: luciferase qHTS assay (AID 1645841; active = well fitted curve in the direction sought with a large enough effect in the repeat runs; an effect the other way counts as inactive or inconclusive; also: nearly all actives have a fitted effect of over 45% in size). A digest of the protocol: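 P450-Glo CYP3A4 enzyme with proluciferin substrate was preincubated with DMSO-dissolved compounds for 10 min at room temperature. NADPH regeneration solution started a 1 h reaction. Detection reagent stopped it, and luminescence was read after 20 min.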
Chain of Cytochrome P450 3A4 (Homo sapiens) (P08684 whole entry, looked up): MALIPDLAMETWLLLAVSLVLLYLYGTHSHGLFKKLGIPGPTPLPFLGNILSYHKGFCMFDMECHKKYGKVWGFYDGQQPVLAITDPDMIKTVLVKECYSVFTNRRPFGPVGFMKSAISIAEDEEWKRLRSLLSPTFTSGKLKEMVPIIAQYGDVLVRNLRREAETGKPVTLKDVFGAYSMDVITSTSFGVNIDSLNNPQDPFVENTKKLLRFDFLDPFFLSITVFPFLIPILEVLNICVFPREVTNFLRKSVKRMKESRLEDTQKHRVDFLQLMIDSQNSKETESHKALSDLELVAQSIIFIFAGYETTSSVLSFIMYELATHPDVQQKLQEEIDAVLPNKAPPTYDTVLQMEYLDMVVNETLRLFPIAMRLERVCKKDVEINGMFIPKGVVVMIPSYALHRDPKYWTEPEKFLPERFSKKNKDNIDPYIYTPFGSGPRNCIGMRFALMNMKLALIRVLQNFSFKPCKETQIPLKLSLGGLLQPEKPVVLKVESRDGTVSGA

Assay [12] can be described thus: Primary qHTS for small molecule stabilizers of the endoplasmic reticulum resident proteome: Secreted ER Calcium Modulated Protein (SERCaMP) assay (AID 1508630). A digest of the protocol:
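GLuc-SERCaMP-expressing SH-SY5Y cells, pretreated 16 h with compound, are challenged with thapsigargin to empty ER calcium stores; after 4 h, coelenterazine is added directly to the medium and luminescence is imaged.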

Assay [13] deals with N-terminal Xaa-Pro-Lys N-methyltransferase 1 (Homo sapiens) (UniProt Q9BV86). The assay is described as follows: Confirmatory qHTS for Inhibitors of N-terminal methyltransferase 1 (NTMT1): MTaseGlo Assay (AID 1645874). Also: nearly all actives have a fitted effect of over 65% in size. Also: potency is read from the fitted curve at half-maximal effect. Put shortly: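 Compounds are incubated with 125 nM NTMT1 and 100 uM SAM for 15 min before the SPKRIA peptide (1 uM) starts a 30 min room-temperature methylation. SAH is measured by coupled luciferase luminescence and curves fitted to a Hill equation.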
Chain of N-terminal Xaa-Pro-Lys N-methyltransferase 1 (Homo sapiens) (Q9BV86 whole entry, looked up): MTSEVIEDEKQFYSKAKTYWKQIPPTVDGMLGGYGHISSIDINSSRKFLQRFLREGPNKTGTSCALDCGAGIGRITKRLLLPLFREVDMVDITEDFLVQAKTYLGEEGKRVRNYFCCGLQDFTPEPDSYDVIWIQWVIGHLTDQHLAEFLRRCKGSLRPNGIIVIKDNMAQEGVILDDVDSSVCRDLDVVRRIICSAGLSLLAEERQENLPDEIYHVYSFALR

The target in assay [14] is Calcium and integrin-binding protein 1 (Homo sapiens) (UniProt Q99828). The assay is described as follows: Confirmatory qHTS for Identification of Calcium Integrin Binding Protein 1 (CIB1) Competitor (AID 1508617). Also: potency is read from the fitted curve at half-maximal effect; nearly all actives have a fitted effect of over 65% in size. Put shortly: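 Binding competition between test compounds and fluorescent alphaIIb peptide for 1 uM CIB1-GST is monitored by FP at 480/540 nm. Final compound range is up to 114 uM; unlabeled peptide serves as reference competitor.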
Chain of Calcium and integrin-binding protein 1 (Homo sapiens) (Q99828 whole entry, looked up): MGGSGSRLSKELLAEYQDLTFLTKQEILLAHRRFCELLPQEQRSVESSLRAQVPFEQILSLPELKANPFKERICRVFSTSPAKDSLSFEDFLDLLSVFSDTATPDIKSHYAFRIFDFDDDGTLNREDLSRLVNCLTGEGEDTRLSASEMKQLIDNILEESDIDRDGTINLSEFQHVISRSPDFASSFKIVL

Values joined by “and” are separate entries in the source; they are usually repeats but may differ in a detail not shown here. Equal values may be shown once. Records with an inconclusive call do not appear. Active and inactive are the calls of the source. Unless noted, calls follow the shape of the dose curve; as a rule, active = well fitted curve in the direction sought with a large enough effect; inconclusive = small, poorly fitted or top-dose-only effect, or another doubt; inactive = no such curve, though single readings can be large; an effect the other way counts as inactive or inconclusive.

Chain of Cytochrome P450 2D6 (Homo sapiens) (P10635 whole entry, looked up): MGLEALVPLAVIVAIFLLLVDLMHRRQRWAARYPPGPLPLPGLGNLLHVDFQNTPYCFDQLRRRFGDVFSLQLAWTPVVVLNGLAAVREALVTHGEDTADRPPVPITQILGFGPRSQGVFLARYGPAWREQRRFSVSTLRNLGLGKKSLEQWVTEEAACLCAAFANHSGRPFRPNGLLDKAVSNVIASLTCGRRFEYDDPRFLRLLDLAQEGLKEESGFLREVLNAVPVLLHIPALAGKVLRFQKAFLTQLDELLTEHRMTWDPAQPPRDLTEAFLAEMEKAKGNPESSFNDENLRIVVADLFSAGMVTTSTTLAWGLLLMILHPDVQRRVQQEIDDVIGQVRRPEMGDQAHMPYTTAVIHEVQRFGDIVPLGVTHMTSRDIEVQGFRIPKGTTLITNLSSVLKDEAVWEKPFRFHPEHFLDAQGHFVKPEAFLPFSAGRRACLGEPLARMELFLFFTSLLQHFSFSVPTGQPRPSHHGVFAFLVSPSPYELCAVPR
Chain of Rap guanine nucleotide exchange factor 3 (Homo sapiens) (O95398 whole entry, looked up): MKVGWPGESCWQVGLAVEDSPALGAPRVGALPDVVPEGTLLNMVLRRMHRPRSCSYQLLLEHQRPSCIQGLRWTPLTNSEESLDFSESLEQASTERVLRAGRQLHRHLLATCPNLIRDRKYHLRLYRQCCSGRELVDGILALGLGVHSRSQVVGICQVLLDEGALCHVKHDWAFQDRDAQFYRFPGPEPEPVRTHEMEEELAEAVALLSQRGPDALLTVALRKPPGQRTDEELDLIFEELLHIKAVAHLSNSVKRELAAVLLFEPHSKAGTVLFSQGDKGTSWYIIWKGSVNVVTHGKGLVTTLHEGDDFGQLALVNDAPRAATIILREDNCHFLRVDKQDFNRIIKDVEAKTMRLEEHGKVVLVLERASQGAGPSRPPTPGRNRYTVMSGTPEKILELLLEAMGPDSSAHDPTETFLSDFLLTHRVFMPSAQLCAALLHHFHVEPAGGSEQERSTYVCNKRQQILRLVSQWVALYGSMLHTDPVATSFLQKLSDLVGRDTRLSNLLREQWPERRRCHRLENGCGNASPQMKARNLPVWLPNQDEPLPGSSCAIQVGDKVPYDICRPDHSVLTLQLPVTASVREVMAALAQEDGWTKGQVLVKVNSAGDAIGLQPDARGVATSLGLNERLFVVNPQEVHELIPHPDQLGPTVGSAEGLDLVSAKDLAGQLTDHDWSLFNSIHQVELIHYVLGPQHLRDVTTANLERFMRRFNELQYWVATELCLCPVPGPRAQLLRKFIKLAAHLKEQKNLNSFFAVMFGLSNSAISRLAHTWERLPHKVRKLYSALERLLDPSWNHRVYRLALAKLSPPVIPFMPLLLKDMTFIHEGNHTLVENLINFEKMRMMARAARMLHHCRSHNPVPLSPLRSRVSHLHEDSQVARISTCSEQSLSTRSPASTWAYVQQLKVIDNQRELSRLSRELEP

`CC1(C)O[C@@H]2C[C@H]3[C@@H]4CCC5=CC(=O)CC[C@]5(C)[C@@]4(F)[C@@H](O)C[C@]3(C)[C@]2(C(=O)CCl)O1`: the Potency result in [1], in assay [2], in assay [3], in assay [5] and in [6] was “inactive” throughout. Besides, the Potency in assay [4] was 8.71 µM (active).

As to `O=c1ccc2ccccc2o1`, the Potency entry in assay [1], in assay [2], in [7], in [3], in [4] and in assay [5] was “inactive” throughout. For the same compound, the Potency entry in [6] is “inactive”.

On to `CCCCCCc1ccc(O)cc1O`, for which the Potency entry in [1], in assay [2] and in assay [9] was “inactive” in each case. The Potency in assay [3] was 4.9 µM (active); in assay [4] it was 8.71 µM (active); in assay [5], 13.3 µM (active); in assay [10] it was 39.3 µM (active). In addition, in assay [8], the call was inactive.

`CN(C)CCOc1ccccc1Cc1ccccc1`: the Potency entry in [1], in assay [2], in assay [4], in [5] and in assay [6] was “inactive” in each case. Besides, the Potency in [3] is 1.95 µM (active).

Turning to `COc1cc(N)c(Cl)cc1C(=O)NC1CCN(CCCOc2ccc(F)cc2)CC1OC` (stereo not given), the Potency entry in assay [1], in [2] and in assay [4] was “inactive” each time. Moreover, the Potency in [5] is 15 µM (active); in assay [6], 21.1 µM (active).

As for `CN1CCC(=C2c3ccccc3Sc3ccccc32)CC1`, the Potency result in assay [1], in assay [2] and in [4] was “inactive” in each case. Besides, the values for the Potency in assay [3], in assay [5] and in [6] were 1.38 µM (active), 16.8 µM (active) and 11.9 µM (active), respectively. Further, the compound was called inactive in assay [11].

In the case of `CCCOC(C(=O)OC1CCN(C)CC1)(c1ccccc1)c1ccccc1`, the Potency entry in [1], in [2] and in [4] was “inactive” in each case. Also, in assay [3], the Potency is 3.47 µM (active).

As to `COc1ccc(CN2CCN(C(c3ccc(F)cc3)c3ccc(F)cc3)CC2)c(OC)c1OC`, the Potency entry in assay [1] and in assay [2] was “inactive” each time. Further, the values for the Potency in assay [3], in [4] and in assay [6] were 2.19 µM (active), 11 µM (active) and 16.3 µM (active), respectively.

For `C/C=C/c1ccc(OC)cc1`, the Potency result in assay [1], in [12], in assay [7], in [3], in [5] and in assay [6] was “inactive” each time.

Take `COC(=O)C1=C(C)NC(C)=C(C(=O)O[C@@H]2CCCN(Cc3ccccc3)C2)[C@@H]1c1cccc([N+](=O)[O-])c1`: the Potency entry in assay [1], in assay [2] and in [13] was “inactive” throughout. The Potency in [3] is 6.92 µM (active); in assay [4] it was 0.195 µM (active); in assay [5], 21.1 µM (active) and 25.8 µM (active); in [6], 20.5 µM (active).

With `O=c1[nH]c(=O)n([C@H]2C[C@H](O)[C@@H](CO)O2)cc1C(F)(F)F`, the Potency result in [1], in assay [2], in assay [3] and in [4] was “inactive” each time. Also, the Potency in [5] is 596 nM (active) and 1.05 µM (active); in assay [6], 106 nM (active) and 662 nM (active).

For `Cc1ccnc(NS(=O)(=O)c2ccc(N)cc2)n1`, the Potency result in assay [1], in assay [12], in assay [7], in [3], in [4] and in assay [5] was “inactive” throughout. Besides, the Potency result in assay [6] is “inactive”.

As for `O=C(N/N=C/c1ccccc1O)c1ccncc1`, the Potency entry in assay [1], in [2] and in assay [7] was “inactive” each time. Moreover, the Potency was 4.36 µM (active) in assay [4], 6.68 µM (active) in assay [5] and 23.7 µM (active) in assay [6].

As for `COc1ccc(OC)c(C(O)CNC(=O)CN)c1` (stereo not given), the Potency result in [1], in [2], in assay [7], in assay [3], in assay [5] and in [6] was “inactive” throughout.

Regarding `CNCC[C@@H](Oc1ccccc1C)c1ccccc1`, the Potency result in assay [1], in assay [2] and in assay [4] was “inactive” throughout.

Consider `CCN(CC)CCOC(=O)C(c1ccccc1)C1CCCCC1` (stereo not given), for which the Potency entry in assay [1] and in assay [2] was “inactive” in each case. Besides, the Potency in [3] is 3.09 µM (active).

As to `Cc1cccn2c(=O)c(-c3nnn[nH]3)cnc12`, the Potency result in assay [1], in assay [2], in assay [7], in assay [4], in assay [5] and in [6] was “inactive” throughout.

As to `CCOC(=O)COc1ccc2c(C)c(CCN(CC)CC)c(=O)oc2c1Cl`, the Potency result in assay [1], in assay [2], in assay [4], in assay [5] and in assay [6] was “inactive” in each case. In addition, the call in assay [11] was inactive.

On to `CC[C@@H](CO)NCCN[C@@H](CC)CO`, for which the Potency entry in assay [1], in assay [2], in [3], in [4], in assay [5] and in assay [6] was “inactive” throughout.

For `CCCC(=O)Nc1ccc(OCC(O)CNC(C)C)c(C(C)=O)c1` (stereo not given), the Potency result in assay [1], in [2] and in assay [3] was “inactive” throughout.

Take `CCN(CCCc1ccccc1)CCCc1ccccc1`: the Potency result in assay [1], in assay [2] and in [4] was “inactive” in each case. In [3], the Potency is 1.23 µM (active).

On to `COc1cc(OC)cc(OC)c1`, for which the Potency result in assay [1], in assay [2], in [7], in assay [3], in assay [4] and in assay [5] was “inactive” each time. Besides, in [6], the Potency entry is “inactive”.

Turning to `COc1cc(/C=C/C(=O)O[C@H]2CC[C@]34C[C@]35CC[C@]3(C)[C@@H]([C@H](C)CCC=C(C)C)CC[C@@]3(C)[C@@H]5CC[C@H]4C2(C)C)ccc1O`, the Potency entry in assay [1], in [2], in assay [3] and in assay [4] was “inactive” each time.

Regarding `COc1c(C)c2c(c(O)c1C/C=C(\C)CCC(=O)O)C(=O)OC2`, the Potency result in assay [2], in [12], in assay [7], in [3] and in [4] was “inactive” throughout. Besides, the Potency in assay [5] is 66.8 nM (active) and 833 nM (active); in assay [6], 53.1 nM (active) and 590 nM (active).

`CN(C)CC/C=C1\c2ccccc2Sc2ccc(Cl)cc21`: the Potency result in assay [1] and in assay [4] was “inactive” throughout. In addition, the Potency in assay [7] is 12.6 µM (active); in [3], 1.23 µM (active).

Regarding `Oc1c(I)cc(Cl)c2cccnc12`, the Potency entry in assay [1] is “inactive”. Besides, the Potency in assay [7] is 5.62 µM (active); in assay [6], 8.41 µM (active).

As to `CCCCC(CC)CN=C(N)NC(N)=NCCCCCCN=C(N)NC(N)=NCC(CC)CCCC` (stereo not given), the Potency in assay [14] is 28.2 µM (active); in assay [7], 11.2 µM (active); in [3], 0.617 µM (active); in [4] it was 12.3 µM (active); in assay [13], 18.3 µM (active); in [5], 0.75 µM (active). For the same compound, the Potency in assay [6] is 0.841 µM (active). Also, in assay [12], the Potency result is “inactive”.

Values taken from PubChem BioAssay (NCATS).
